HSP90 inh – blocks HSP90-mediated luciferase refolding in reticulocyte lysate; Rabbit reticulocyte lysate, luciferase refolding luminescence, 3 h; inhibition, % at 5.6 µM; actives 0.91% (n = 290,000); AID 1789;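 active = inhibition above the screen-wide mean plus 3 SD, computed separately per campaign, cut at about 16% in these data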;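 note: 0% = DMSO wells and 100% = 60 µM geldanamycin wells; inhibitors lower the luminescence because luciferase stays unfolded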
TWEAK-Fn14 inh – TWEAK-Fn14 signaling inhibition. AID 1159606. inhibition, % at 10 µM. actives 2% (n = 360,000). TWEAK-stimulated Fn14 reporter cells, luciferase luminescence, 8 h; in the data active = inhibition above about 50%
PPC-1+TRAIL kill – compounds killing PPC-1 cancer cells with TRAIL present (potentiator screen, no TRAIL-free arm) | actives 0.41% (n = 220,000) | cell killing (% activity), % at 4 µM or 5 µM | PPC-1 cells + TRAIL, ATPLite viability luminescence;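 active = cell killing above 50% in the first pass at 4 µM, then a duplicate retest at 5 µM averaging 50% or more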;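 note: plate controls were cells with TRAIL plus DMSO for no effect and medium-only wells lacking cells for full effect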
TRAIL sens C8 – sensitizes caspase-8 expressing cells to TRAIL; NB7+C8 cells + TRAIL, ATPlite viability luminescence; inhibition (viability loss, TRAIL sensitization), % at 10 µM; actives 1% (n = 360,000); AID 624354;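 active = compounds causing at least 50% loss of cell viability in the single-dose screen, relative to plate controls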
Platelet DG rel – modulates dense granule release in human platelets | actives 0.22% (n = 300,000) | AID 1663 | inhibition, %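 (compounds screened at 7.5 µM in platelet-rich plasma)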 | human platelet-rich plasma, SFLLRN dense granule ATP release, luminescence;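 active = mean replicate score, as percent of positive control, at or above 50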
TROY NFkB inh – blocks TROY-dependent signaling in reporter cells | inhibition, % at 10 µM | actives 0.98% (n = 360,000) | Q293 LMP1-TROYcd NF-kB luciferase reporter, 4 h;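 active = compounds whose plate-normalised and pattern-corrected inhibition of the luciferase reporter signal at the single screening dose is 50% or more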
PPC-1 tox – PPC-1 cell cytotoxicity; PPC-1 viability, ATPlite luminescence, overnight; cytotoxicity, % at 5 µM; actives 50% (n = 1,200); shares compounds with PPC-1+TRAIL kill; AID 1447;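 active = reconfirmed compounds whose average cytotoxicity reaches 50% or more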;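 note: 0% = DMSO-treated cells and 100% = wells holding medium but no cells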
* marks the source's active call; other numbers are inactive results; . = no result given. Only some compounds are listed: those with a hit (about 3.5% of all), similar ones and a draw of the others.

SMILES | HSP90 inh | TWEAK-Fn14 inh | PPC-1+TRAIL kill | TRAIL sens C8 | Platelet DG rel | TROY NFkB inh | PPC-1 tox
CCc1cccc(OCC(=O)Nc2ccc(S(=O)(=O)Nc3ccccn3)cc2)c1 | -1.5 | 5.4 | 6.5 | -1.3 | -3.5 | 5.5 | 7.9
COc1ccc(N2C(N)=NC(N)=NC23CCCC3)cc1 | -1.1 | 4.5 | -11.1 | 14.4 | -4.9 | -0.8 | .
CCOC(=O)CSc1nc(-c2ccncc2)ccc1C#N | -5.0 | -10.3 | 48.3 | 50.7* | 4.9 | -70.8 | 45.7
C/C(CC(=O)NCc1ccccc1Cl)=N/NC(=O)c1ccccn1 | 10.2 | 0.5 | . | 5.7 | -24.3 | -59.4 | .
CCOc1ccc(NC(=O)c2ccc(N)cc2)cc1 | -6.7 | -25.8 | 21.0 | 45.6 | 11.8 | -40.4 | 22.2
COc1ccc(NC(=O)CNC(=O)Cc2cccc3ccccc23)c(OC)c1 | . | -16.3 | . | 10.8 | -1.2 | -13.8 | .
Cc1cc(Cl)ccc1N(CC(=O)N=Nc1c(O)[nH]c2ccccc12)S(C)(=O)=O | -0.1 | 2.3 | -12.2 | -2.2 | 15.0 | -11.1 | .
COc1cc(C(=O)N/N=C/c2ccc(OC(=O)c3ccccc3Cl)c(OC)c2)ccc1O | -2.6 | -14.0 | . | 19.1 | 15.2 | 35.9 | .
CCC(=O)Nc1cccc(-c2cn3ccsc3n2)c1 | 2.4 | -25.5 | -2.4 | 11.0 | 2.9 | -34.3 | 8.6
COC(=O)c1nc2ccc(N3CCOCC3)cc2c(C)c1C(=O)OC | 3.8 | -31.9 | 46.1 | 63.2* | . | -29.3 | 49.3
COc1cccc(N=c2oc3ccc(OC)cc3cc2-c2nc3ccccc3[nH]2)c1 | -0.7 | 62.0* | 8.6 | 62.9* | 5.9 | 47.9 | 26.5
C/C(=N\NC(=O)c1ccc(Cl)cc1)c1cccs1 | 3.0 | 41.4 | 62.5* | 75.0* | 29.9 | -49.3 | 64.1*
CCCOc1ccc2c(=O)c(N3C(=O)c4ccccc4C3=O)c(C)oc2c1 | -0.2 | -2.0 | -16.0 | -6.2 | -3.7 | 10.6 | -10.5
N/C(=N\OC(=O)c1ccc(Cl)cc1Cl)c1ccccn1 | 91.2* | 100.3* | 89.7* | 90.4* | 55.9* | 80.1* | 89.3*
CCn1c2ccccc2c2cc(NC(=O)N3CCOCC3)ccc21 | 0.2 | -52.0 | 10.4 | -13.8 | -0.4 | -25.8 | 3.6
Cc1cc(Cl)n2nc(C)c(-c3ccc(Cl)cc3)c2n1 | -1.9 | 12.7 | 54.4* | 40.7 | . | -9.6 | 34.5
CC(C)(C)NC(=O)C(c1cccc2ccccc12)n1c(=O)c(-c2ccco2)nc2ccccc21 (stereo not drawn) | . | . | . | -13.0 | . | . | .
O=C(CNCCc1ccccc1)N1CCc2ccccc2C1 | -1.9 | -11.8 | 3.8 | 2.6 | -0.1 | -8.5 | .
CC(=O)Cc1cc(O)c2ccccc2c1OC(=O)c1ccccc1 | 6.3 | 25.3 | 11.6 | 2.7 | 0.8 | 24.3 | 11.3
Cc1ccc(SCc2cc(=O)[nH]c(Nc3nc(C)c4ccc(C)cc4n3)n2)cc1 | 2.1 | -1.8 | 18.9 | -2.0 | -11.2 | -12.6 | .
Cc1csc(NC(=O)CCS(=O)(=O)c2ccc(Br)cc2)n1 | 0.9 | 0.8 | 6.5 | 15.9 | -3.2 | -3.2 | 12.1
S=C(Nc1ccc2c(c1)OCO2)N1CCN(Cc2ccco2)CC1 | -1.4 | -27.3 | 53.1* | 59.9* | 1.6 | -9.6 | 55.9*
C[C@H]1CN(S(=O)C(C)(C)C)[C@@H](CCO)/C1=C\c1ccccc1 (stereo partly drawn) | . | 19.3 | . | 5.0 | . | 1.2 | .
CCOC(=O)CNC(=O)CSc1nnc(NC(=O)c2ccc(C)cc2)s1 | 4.1 | 68.4* | 91.8* | 88.1* | -5.3 | -0.7 | 91.8*
CCOC(=O)C1CCN(C(=O)/C=C/c2ccc(OC)cc2)CC1 | 5.1 | -14.8 | 4.2 | 9.3 | -6.5 | -30.6 | .
CN=c1scc(C)n1/N=C/c1ccc(O)cc1O | 7.6 | 63.9* | 70.8* | 67.5* | 23.9 | -23.7 | 71.3*
O=C(CCS(=O)(=O)c1ccccc1)Nc1ccc(-c2nc3ccccc3s2)cc1 | -1.0 | -11.4 | 54.1* | 64.8* | 2.5 | -11.3 | 49.0
COc1ccc(-c2ccc(SC)nn2)cc1 | 43.2* | 88.1* | 76.7* | 86.1* | 57.3* | 46.3 | 68.7*
COc1cc(NC(=O)Cn2cnc(S(=O)(=O)N3CCC(C)CC3)c2)cc(OC)c1OC | -0.5 | 1.5 | . | 1.9 | 9.4 | 12.6 | .
